± gives the standard deviation of the averaged measurements. Of roughly 5,400 targets only a part is listed; those with the largest changes were picked by preference.
What follows are targets tested with Nc1nc2c(ncn2[C@@H]2O[C@H](COP(=O)(O)OP(=O)(O)OP(=O)(O)O)[C@@H](O)[C@H]2O)c(=O)[nH]1 [guanosine triphosphate] (assay: NP40-soluble protein abundance relative to vehicle (solubility fold change) (ratio); higher = more soluble protein in presence of GTP). Conditions: concentration: 0.1mM.
How it was run: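 Data come from three independent experiments in which Dounce-homogenised Jurkat crude lysate was treated at eight concentrations from 0.1 to 10 mM. Treatment ran 10 min at room temperature and then 3 min at 37 °C, after which 0.8% NP40 and benzonase were added for 60 min at 4 °C before ultracentrifugation. The supernatant underwent TMT labelling and LC-MS/MS, and vsn-normalised intensities were expressed as fold change against the detergent-processed vehicle in each replicate.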
Chain of UniProt Q92804 (Q92804 whole entry): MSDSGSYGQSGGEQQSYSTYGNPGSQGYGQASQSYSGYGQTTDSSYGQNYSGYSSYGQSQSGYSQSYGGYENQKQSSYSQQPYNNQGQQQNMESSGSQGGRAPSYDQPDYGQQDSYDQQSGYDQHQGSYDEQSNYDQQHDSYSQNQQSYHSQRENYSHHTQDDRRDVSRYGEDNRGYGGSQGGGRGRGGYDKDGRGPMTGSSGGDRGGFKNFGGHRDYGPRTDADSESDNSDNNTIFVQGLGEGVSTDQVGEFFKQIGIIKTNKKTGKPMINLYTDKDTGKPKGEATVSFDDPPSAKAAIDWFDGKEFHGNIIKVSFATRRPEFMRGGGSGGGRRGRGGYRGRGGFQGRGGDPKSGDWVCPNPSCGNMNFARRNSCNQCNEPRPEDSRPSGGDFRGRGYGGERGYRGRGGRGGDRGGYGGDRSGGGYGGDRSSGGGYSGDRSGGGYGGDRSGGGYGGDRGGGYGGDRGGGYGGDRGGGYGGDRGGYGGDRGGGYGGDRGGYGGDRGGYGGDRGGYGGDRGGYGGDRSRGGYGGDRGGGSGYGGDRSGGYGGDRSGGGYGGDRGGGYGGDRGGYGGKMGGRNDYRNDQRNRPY
Chain of UniProt Q9P2J5 (Q9P2J5 whole entry, looked up): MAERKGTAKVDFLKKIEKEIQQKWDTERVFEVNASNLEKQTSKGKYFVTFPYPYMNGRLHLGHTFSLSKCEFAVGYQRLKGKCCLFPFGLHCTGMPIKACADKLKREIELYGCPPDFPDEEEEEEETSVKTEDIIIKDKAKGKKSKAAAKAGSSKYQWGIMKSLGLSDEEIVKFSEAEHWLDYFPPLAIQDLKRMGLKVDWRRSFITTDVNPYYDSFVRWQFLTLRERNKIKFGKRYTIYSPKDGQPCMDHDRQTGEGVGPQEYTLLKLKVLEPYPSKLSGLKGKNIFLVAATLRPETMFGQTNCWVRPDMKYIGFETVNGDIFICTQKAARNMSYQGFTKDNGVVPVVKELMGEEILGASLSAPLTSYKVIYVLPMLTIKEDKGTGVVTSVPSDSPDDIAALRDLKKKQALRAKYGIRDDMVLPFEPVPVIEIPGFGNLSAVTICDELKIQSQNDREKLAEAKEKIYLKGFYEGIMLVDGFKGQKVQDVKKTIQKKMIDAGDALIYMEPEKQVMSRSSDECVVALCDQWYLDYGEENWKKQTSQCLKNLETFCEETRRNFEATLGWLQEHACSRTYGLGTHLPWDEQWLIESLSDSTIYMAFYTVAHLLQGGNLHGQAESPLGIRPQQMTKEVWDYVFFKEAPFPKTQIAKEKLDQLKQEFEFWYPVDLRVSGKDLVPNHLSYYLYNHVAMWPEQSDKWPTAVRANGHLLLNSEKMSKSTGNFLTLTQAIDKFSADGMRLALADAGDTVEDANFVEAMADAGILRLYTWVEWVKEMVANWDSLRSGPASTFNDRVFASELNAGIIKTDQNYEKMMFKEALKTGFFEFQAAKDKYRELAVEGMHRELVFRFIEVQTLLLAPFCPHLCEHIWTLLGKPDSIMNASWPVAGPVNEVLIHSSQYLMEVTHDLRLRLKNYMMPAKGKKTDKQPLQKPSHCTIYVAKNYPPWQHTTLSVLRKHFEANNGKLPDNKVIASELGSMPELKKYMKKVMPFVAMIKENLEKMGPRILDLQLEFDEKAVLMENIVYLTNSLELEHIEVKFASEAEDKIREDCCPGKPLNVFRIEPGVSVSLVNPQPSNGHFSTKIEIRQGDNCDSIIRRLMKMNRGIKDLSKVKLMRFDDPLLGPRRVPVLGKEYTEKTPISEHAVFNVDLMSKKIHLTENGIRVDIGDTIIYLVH
Chain of UniProt Q969H8 (Q969H8 whole entry): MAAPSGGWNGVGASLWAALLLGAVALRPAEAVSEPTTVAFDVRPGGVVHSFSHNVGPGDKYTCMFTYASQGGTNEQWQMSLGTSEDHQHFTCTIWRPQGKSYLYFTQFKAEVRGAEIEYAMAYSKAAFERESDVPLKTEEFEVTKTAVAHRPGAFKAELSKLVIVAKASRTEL
Chain of UniProt Q9BTY7 (Q9BTY7 whole entry): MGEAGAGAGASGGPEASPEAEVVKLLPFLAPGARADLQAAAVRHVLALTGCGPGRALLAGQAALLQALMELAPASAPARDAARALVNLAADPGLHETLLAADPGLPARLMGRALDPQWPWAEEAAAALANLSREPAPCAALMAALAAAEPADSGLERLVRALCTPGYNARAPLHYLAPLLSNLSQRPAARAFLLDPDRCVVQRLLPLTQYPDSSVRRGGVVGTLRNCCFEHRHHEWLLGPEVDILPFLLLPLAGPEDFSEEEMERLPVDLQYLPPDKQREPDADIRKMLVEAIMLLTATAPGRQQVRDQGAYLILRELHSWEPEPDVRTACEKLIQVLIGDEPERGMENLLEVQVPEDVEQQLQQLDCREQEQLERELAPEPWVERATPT
Chain of UniProt Q96BS2 (Q96BS2 whole entry): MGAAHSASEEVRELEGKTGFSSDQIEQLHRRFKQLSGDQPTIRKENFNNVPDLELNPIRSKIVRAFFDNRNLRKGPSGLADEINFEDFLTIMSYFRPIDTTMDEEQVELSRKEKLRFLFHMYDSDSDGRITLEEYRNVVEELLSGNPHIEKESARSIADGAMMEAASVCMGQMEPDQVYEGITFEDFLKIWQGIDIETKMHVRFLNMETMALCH
Chain of UniProt Q9UBV8 (Q9UBV8 whole entry): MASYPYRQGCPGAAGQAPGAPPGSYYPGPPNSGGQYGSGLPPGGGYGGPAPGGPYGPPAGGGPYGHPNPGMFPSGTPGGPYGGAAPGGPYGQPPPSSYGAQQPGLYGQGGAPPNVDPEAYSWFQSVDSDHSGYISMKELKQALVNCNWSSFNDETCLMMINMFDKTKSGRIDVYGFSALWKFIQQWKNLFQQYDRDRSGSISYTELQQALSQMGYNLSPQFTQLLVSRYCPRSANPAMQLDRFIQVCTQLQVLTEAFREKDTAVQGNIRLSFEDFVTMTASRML
Chain of UniProt Q9NW08 (Q9NW08 whole entry): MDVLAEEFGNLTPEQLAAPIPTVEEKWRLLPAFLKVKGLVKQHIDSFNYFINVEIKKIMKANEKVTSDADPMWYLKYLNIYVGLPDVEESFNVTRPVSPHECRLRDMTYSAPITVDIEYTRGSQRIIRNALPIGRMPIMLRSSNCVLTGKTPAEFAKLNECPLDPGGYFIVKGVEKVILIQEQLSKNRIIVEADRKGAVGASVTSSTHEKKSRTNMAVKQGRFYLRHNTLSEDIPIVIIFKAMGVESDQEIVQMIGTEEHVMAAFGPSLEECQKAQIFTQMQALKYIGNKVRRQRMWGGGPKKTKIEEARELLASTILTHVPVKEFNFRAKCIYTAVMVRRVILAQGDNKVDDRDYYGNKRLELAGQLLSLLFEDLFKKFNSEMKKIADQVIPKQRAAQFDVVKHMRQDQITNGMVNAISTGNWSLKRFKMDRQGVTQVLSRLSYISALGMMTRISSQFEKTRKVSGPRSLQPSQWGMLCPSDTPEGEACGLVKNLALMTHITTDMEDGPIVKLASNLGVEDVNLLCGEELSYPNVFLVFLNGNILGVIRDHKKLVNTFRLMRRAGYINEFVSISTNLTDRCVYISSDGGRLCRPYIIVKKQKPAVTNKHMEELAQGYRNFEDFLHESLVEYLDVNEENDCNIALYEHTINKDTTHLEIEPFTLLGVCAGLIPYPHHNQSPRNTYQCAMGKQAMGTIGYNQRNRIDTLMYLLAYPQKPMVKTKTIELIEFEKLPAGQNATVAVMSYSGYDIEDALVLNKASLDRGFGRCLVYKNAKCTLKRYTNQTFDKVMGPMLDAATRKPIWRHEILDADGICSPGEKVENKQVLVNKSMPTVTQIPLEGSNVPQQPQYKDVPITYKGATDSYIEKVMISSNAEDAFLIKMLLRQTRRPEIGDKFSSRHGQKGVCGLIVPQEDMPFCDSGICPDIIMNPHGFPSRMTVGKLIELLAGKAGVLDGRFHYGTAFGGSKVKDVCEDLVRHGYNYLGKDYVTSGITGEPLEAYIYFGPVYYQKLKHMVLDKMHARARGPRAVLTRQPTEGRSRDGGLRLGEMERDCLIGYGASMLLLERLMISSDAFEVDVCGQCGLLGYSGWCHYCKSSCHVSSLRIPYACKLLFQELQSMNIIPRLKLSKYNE
Chain of UniProt Q9Y333 (Q9Y333 whole entry): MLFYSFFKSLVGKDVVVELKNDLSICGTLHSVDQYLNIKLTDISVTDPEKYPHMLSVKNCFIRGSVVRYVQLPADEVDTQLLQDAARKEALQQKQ
Chain of UniProt Q9NVF7 (Q9NVF7 whole entry): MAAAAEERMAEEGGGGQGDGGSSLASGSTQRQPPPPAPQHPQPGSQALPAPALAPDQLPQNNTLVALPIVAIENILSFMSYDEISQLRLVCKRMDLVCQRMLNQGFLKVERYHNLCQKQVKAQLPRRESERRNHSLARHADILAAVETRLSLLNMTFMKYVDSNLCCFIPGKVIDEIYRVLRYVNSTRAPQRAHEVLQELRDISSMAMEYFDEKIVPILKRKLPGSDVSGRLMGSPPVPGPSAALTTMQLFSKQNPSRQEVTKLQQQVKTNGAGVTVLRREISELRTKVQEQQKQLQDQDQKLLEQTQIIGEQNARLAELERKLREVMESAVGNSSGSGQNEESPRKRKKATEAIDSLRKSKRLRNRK
Chain of UniProt Q9H0C8 (Q9H0C8 whole entry): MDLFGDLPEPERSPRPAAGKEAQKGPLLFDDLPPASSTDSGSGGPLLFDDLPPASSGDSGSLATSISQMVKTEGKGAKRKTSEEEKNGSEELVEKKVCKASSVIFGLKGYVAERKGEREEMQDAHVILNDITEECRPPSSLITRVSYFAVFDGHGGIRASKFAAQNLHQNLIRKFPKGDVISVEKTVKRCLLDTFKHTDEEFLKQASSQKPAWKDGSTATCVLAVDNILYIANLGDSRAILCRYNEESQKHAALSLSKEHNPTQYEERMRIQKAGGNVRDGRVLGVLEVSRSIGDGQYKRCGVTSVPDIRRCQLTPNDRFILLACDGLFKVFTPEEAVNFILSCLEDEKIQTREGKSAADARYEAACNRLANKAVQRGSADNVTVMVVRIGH
Work on MTMR6 (UniProt Q9Y217) yielded an NP40-soluble protein abundance of 1.068 ± 0.0063. Target UniProt Q9Y2A7|Q9Y2A7-2 has an NP40-soluble protein abundance of 0.9505 ± 0.0043. Target TMOD3 (UniProt Q9NYL9) has an NP40-soluble protein abundance of 0.878 ± 0.033. UniProt Q9Y3D9|J3QLR8 gave an NP40-soluble protein abundance of 1.01 ± 0.17. FAM117A (UniProt Q9C073) gave an NP40-soluble protein abundance of 1.31 ± 0.14. Work on PEF1 (UniProt Q9UBV8) yielded an NP40-soluble protein abundance of 0.946 ± 0.077. With UniProt Q9H8M2|Q9H8M2-3|Q9H8M2-6 the NP40-soluble protein abundance was 0.966 ± 0.054. With UniProt Q9Y3U8|J3QSB5 the NP40-soluble protein abundance was 0.976 ± 0.084. Target UniProt Q9BTY7 has an NP40-soluble protein abundance of 0.967 ± 0.086. Target UniProt Q9NVI7-2 has an NP40-soluble protein abundance of 1.07 ± 0.062. SAMM50 (UniProt Q9Y512) showed an NP40-soluble protein abundance of 1.13 ± 0.15. UniProt Q9Y6A4 gave an NP40-soluble protein abundance of 1.09 ± 0.027. UniProt Q9Y333 showed an NP40-soluble protein abundance of 0.946 ± 0.08. Target UniProt Q92900|Q92900-2 has an NP40-soluble protein abundance of 1.01 ± 0.025. DCUN1D5 (UniProt Q9BTE7) was tested, and the NP40-soluble protein abundance was 0.984 ± 0.048. UniProt Q9NW08|Q9NW08-2 gave an NP40-soluble protein abundance of 1.08 ± 0.03. Work on UniProt Q9NR28|Q9NR28-2 yielded an NP40-soluble protein abundance of 0.964 ± 0.011. With UniProt Q96BY9|H0YAZ1 the NP40-soluble protein abundance was 1.08 ± 0.15. Target LUC7L2 (UniProt Q9Y383) has an NP40-soluble protein abundance of 1.09 ± 0.11. In the case of UniProt Q9Y3L3|Q9Y3L3-2, the NP40-soluble protein abundance is reported as 0.998 ± 0.025. Target CCDC134 (UniProt Q9H6E4) has an NP40-soluble protein abundance of 0.934 ± 0.071. Target UTP18 (UniProt Q9Y5J1) has an NP40-soluble protein abundance of 1.06 ± 0.091. FBXO28 (UniProt Q9NVF7) showed an NP40-soluble protein abundance of 1.09 ± 0.028. In the case of UniProt Q9H832|Q9H832-2, the NP40-soluble protein abundance is reported as 1.04 ± 0.06. UniProt Q9UJX6|Q9UJX6-2 was tested, and the NP40-soluble protein abundance was 1.3 ± 0.28. CORO2A (UniProt Q92828) showed an NP40-soluble protein abundance of 1.08 ± 0.12. Work on CDV3 (UniProt Q9UKY7) yielded an NP40-soluble protein abundance of 0.957 ± 0.072. With RAB21 (UniProt Q9UL25) the NP40-soluble protein abundance was 0.998 ± 0.058. In the case of LARS (UniProt Q9P2J5), the NP40-soluble protein abundance is reported as 1.05 ± 0.078. In the case of NCOA5 (UniProt Q9HCD5), the NP40-soluble protein abundance is reported as 1.03 ± 0.053. UniProt Q92804|Q92804-2 was tested, and the NP40-soluble protein abundance was 0.976 ± 0.03. For UniProt Q9NVR5, the NP40-soluble protein abundance was 0.928 ± 0.076. FAM120C (UniProt Q9NX05) was tested, and the NP40-soluble protein abundance was 1 ± 0.021. In the case of UniProt Q9Y4P8|Q9Y4P8-4|Q9Y4P8-6, the NP40-soluble protein abundance is reported as 1.04 ± 0.11. Target TESC (UniProt Q96BS2) has an NP40-soluble protein abundance of 1.01 ± 0.035. Target UniProt Q969H8 has an NP40-soluble protein abundance of 0.971 ± 0.023. NAT10 (UniProt Q9H0A0) showed an NP40-soluble protein abundance of 1.07 ± 0.065. In the case of ILKAP (UniProt Q9H0C8), the NP40-soluble protein abundance is reported as 0.959 ± 0.034.

Same assay, conditions: concentration: 0.5mM
Work on MTMR6 (UniProt Q9Y217) yielded an NP40-soluble protein abundance of 1.02 ± 0.027. In the case of UniProt Q9Y2A7|Q9Y2A7-2, the NP40-soluble protein abundance is reported as 1.002 ± 0.0081. In the case of TMOD3 (UniProt Q9NYL9), the NP40-soluble protein abundance is reported as 0.855 ± 0.044. Work on UniProt Q9Y3D9|J3QLR8 yielded an NP40-soluble protein abundance of 1.01 ± 0.19. Work on FAM117A (UniProt Q9C073) yielded an NP40-soluble protein abundance of 0.983 ± 0.018. For PEF1 (UniProt Q9UBV8), the NP40-soluble protein abundance was 0.888 ± 0.036. Work on UniProt Q9H8M2|Q9H8M2-3|Q9H8M2-6 yielded an NP40-soluble protein abundance of 1.05 ± 0.13. UniProt Q9Y3U8|J3QSB5 was tested, and the NP40-soluble protein abundance was 0.987 ± 0.01. For UniProt Q9BTY7, the NP40-soluble protein abundance was 0.856 ± 0.056. Target UniProt Q9NVI7-2 has an NP40-soluble protein abundance of 1.16 ± 0.085. SAMM50 (UniProt Q9Y512) showed an NP40-soluble protein abundance of 1.18 ± 0.19. Target UniProt Q9Y6A4 has an NP40-soluble protein abundance of 1.04 ± 0.076. UniProt Q9Y333 showed an NP40-soluble protein abundance of 0.98 ± 0.11. UniProt Q92900|Q92900-2 was tested, and the NP40-soluble protein abundance was 1.01 ± 0.04. For DCUN1D5 (UniProt Q9BTE7), the NP40-soluble protein abundance was 0.929 ± 0.07. Target UniProt Q9NW08|Q9NW08-2 has an NP40-soluble protein abundance of 1.13 ± 0.075. UniProt Q9NR28|Q9NR28-2 gave an NP40-soluble protein abundance of 0.957 ± 0.055. Work on UniProt Q96BY9|H0YAZ1 yielded an NP40-soluble protein abundance of 1.08 ± 0.064. LUC7L2 (UniProt Q9Y383) was tested, and the NP40-soluble protein abundance was 1.4 ± 0.08. With UniProt Q9Y3L3|Q9Y3L3-2 the NP40-soluble protein abundance was 1 ± 0.045. Work on CCDC134 (UniProt Q9H6E4) yielded an NP40-soluble protein abundance of 0.893 ± 0.1. UTP18 (UniProt Q9Y5J1) gave an NP40-soluble protein abundance of 1.16 ± 0.12. FBXO28 (UniProt Q9NVF7) was tested, and the NP40-soluble protein abundance was 1.08 ± 0.13. For UniProt Q9H832|Q9H832-2, the NP40-soluble protein abundance was 0.987 ± 0.061. UniProt Q9UJX6|Q9UJX6-2 was tested, and the NP40-soluble protein abundance was 1.33 ± 0.37. With CORO2A (UniProt Q92828) the NP40-soluble protein abundance was 1.09 ± 0.11. Work on CDV3 (UniProt Q9UKY7) yielded an NP40-soluble protein abundance of 1.05 ± 0.071. RAB21 (UniProt Q9UL25) showed an NP40-soluble protein abundance of 0.967 ± 0.036. Target LARS (UniProt Q9P2J5) has an NP40-soluble protein abundance of 1.13 ± 0.15. Target NCOA5 (UniProt Q9HCD5) has an NP40-soluble protein abundance of 1 ± 0.028. UniProt Q92804|Q92804-2 gave an NP40-soluble protein abundance of 1.048 ± 0.0095. For UniProt Q9NVR5, the NP40-soluble protein abundance was 0.944 ± 0.078. With FAM120C (UniProt Q9NX05) the NP40-soluble protein abundance was 1.04 ± 0.017. With UniProt Q9Y4P8|Q9Y4P8-4|Q9Y4P8-6 the NP40-soluble protein abundance was 1.01 ± 0.028. In the case of TESC (UniProt Q96BS2), the NP40-soluble protein abundance is reported as 0.983 ± 0.071. With UniProt Q969H8 the NP40-soluble protein abundance was 0.949 ± 0.034. NAT10 (UniProt Q9H0A0) gave an NP40-soluble protein abundance of 1.04 ± 0.061. ILKAP (UniProt Q9H0C8) was tested, and the NP40-soluble protein abundance was 0.95 ± 0.023.
